Test systems include NCI-H23 lung; NCI-H226 lung; NCI-H322M lung; HOP-62 NSCLC; NCI-H460 lung; HOP-92 NSCLC; NCI-H522 lung; A549/ATCC NSCLC; 786-0 renal; COLO 205 colon; DU-145 prostate; K-562 leukemia; MALME-3M melanoma; MDA-MB-231 breast; RXF 393 renal; SF-268 CNS; SF-295 CNS; SF-539 CNS; UACC-257 melanoma; M14 melanoma.
Assay in all cases: NCI-60 one-dose screen, 48 h (100 = growth as untreated, 0 = no growth, -100 = all killed)
Common to all, as to settings: 10 µM unless noted

The structures appear in SMILES notation. About 83,000 compounds went through this panel and 20% of them were active in at least one assay; those are over-represented in the sample as a whole.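 Negative percent growth values reflect cell death: -40 means 40% of the cells present at the start died, and -100 means all died.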 Values without a mark were called inactive. Calls of active or inactive are those of the source. The calls were made as follows: active = growth percent below 10; inactive = the rest.

With `O=[N+]([O-])c1cc([N+](=O)[O-])c(Cl)cc1Cl`, the growth with NCI-H23 lung is -56.4% (active); with NCI-H226 lung, -59% (active); in the assay with NCI-H322M lung it was 40.6%; in the assay with HOP-62 NSCLC, -73.9% (active); with NCI-H460 lung, -45.8% (active); with HOP-92 NSCLC, -80.1% (active). The growth with NCI-H522 lung was -69.6% (active); in the assay on A549/ATCC NSCLC, 39.9%; with 786-0 renal, -67.8% (active); in the assay with COLO 205 colon it was -75.7% (active); in the assay on DU-145 prostate it was -85.3% (active); with K-562 leukemia, -9.49% (active). In addition, the growth was -68.4% (active) in the assay on MALME-3M melanoma; -86.5% (active) with MDA-MB-231 breast; -90.6% (active) in the assay with RXF 393 renal; -80.2% (active) in the assay on SF-268 CNS; -70.4% (active) with SF-295 CNS; -83.2% (active) in the assay with SF-539 CNS. Also, the growth in the assay on UACC-257 melanoma was -68.9% (active); with M14 melanoma, -96.8% (active).
In the case of `COC(=O)[C@H](Cc1ccccc1)NC(=O)c1csc([C@@H](C[C@H](C(C)C)N(C)C(=O)[C@@H](NC(=O)[C@H]2CCCCN2C)C2CC2)OC(C)=O)n1`, the growth with NCI-H23 lung is 23.9%; in the assay with NCI-H226 lung, 27.7%; in the assay with NCI-H322M lung, 46.1%; with HOP-62 NSCLC, -2.57% (active); in the assay on NCI-H460 lung, 1.93% (active); in the assay with HOP-92 NSCLC, -3.94% (active). Further, the growth was -28.7% (active) in the assay with NCI-H522 lung; 14.2% in the assay with A549/ATCC NSCLC; 11.7% in the assay with 786-0 renal; -66.6% (active) in the assay on COLO 205 colon; 6.13% (active) in the assay on DU-145 prostate; 3.82% (active) in the assay with K-562 leukemia. For the same molecule, the growth is 67.8% in the assay on MALME-3M melanoma; -1.7% (active) in the assay with MDA-MB-231 breast; 75.8% in the assay on RXF 393 renal; 19.2% in the assay with SF-268 CNS; 3.79% (active) with SF-295 CNS; -14.4% (active) in the assay on SF-539 CNS. Besides, the growth in the assay on UACC-257 melanoma was 54.2%; in the assay with M14 melanoma it was -5.77% (active).
As for `CCCCCCCCCCCCCCCCCC1OC[C@@H](COC(=O)O[C@@H](C(=O)O[C@H]2C[C@@]3(O)[C@@H](OC(=O)c4ccccc4)[C@@H]4[C@]5(OC(C)=O)CO[C@@H]5C[C@H](O)[C@@]4(C)C(=O)[C@H](OC(C)=O)C(=C2C)C3(C)C)[C@@H](NC(=O)c2ccccc2)c2ccccc2)O1` (stereo not given in full), the growth in the assay on NCI-H23 lung was 54.2%; with NCI-H226 lung, 83.4%; in the assay on NCI-H322M lung it was 55.7%; in the assay on HOP-62 NSCLC it was 68.4%; with NCI-H460 lung, 20.4%; in the assay with HOP-92 NSCLC, 66.4%. In addition, the growth with NCI-H522 lung was 57.6%; with A549/ATCC NSCLC it was 47.5%; with 786-0 renal it was 90.6%; with COLO 205 colon, 13.1%; in the assay with DU-145 prostate, 45.1%; with K-562 leukemia, 46.6%. In addition, the growth in the assay with MALME-3M melanoma was 50.5%; in the assay on MDA-MB-231 breast it was 60.5%; with RXF 393 renal it was 63.1%; in the assay on SF-268 CNS it was 66%; in the assay on SF-295 CNS it was 61%; with SF-539 CNS, 51.9%. For the same molecule, the figures for the growth with UACC-257 melanoma and with M14 melanoma were 69.8% and 38.8%, respectively.
`COc1cc(C=Nc2cccc(C(=O)O)c2)ccc1N(CCCl)CCCl`: the growth in the assay with NCI-H23 lung is 103%; with NCI-H226 lung, 92.7%; with NCI-H322M lung, 100%; with HOP-62 NSCLC it was 118%; in the assay with NCI-H460 lung, 75.4%; in the assay on HOP-92 NSCLC, 101%. In addition, the growth in the assay with NCI-H522 lung is -3.21% (active); in the assay with A549/ATCC NSCLC it was 96.6%; in the assay with 786-0 renal, 105%; in the assay with COLO 205 colon, 67.1%; in the assay on DU-145 prostate it was 111%; in the assay on K-562 leukemia it was 101%. For the same molecule, the growth with MALME-3M melanoma is 84.4%; with MDA-MB-231 breast it was 106%; in the assay with RXF 393 renal, 99.4%; in the assay on SF-268 CNS, 113%; with SF-295 CNS, 98.3%; with SF-539 CNS it was 102%. The values for the growth with UACC-257 melanoma and in the assay on M14 melanoma were 85.1% and 104%, respectively.
With `CC1=C(CCCOC(=O)[C@H](N)CC(C)C)C2=C(C)C3(CC3)[C@@](C)(O)C(=O)C2=C1`, the growth in the assay with NCI-H23 lung is -27.6% (active); with NCI-H226 lung, 0.712% (active); in the assay with NCI-H322M lung, 18.5%; with HOP-62 NSCLC, -13% (active); in the assay on NCI-H460 lung it was 2.82% (active); with HOP-92 NSCLC it was -13.6% (active). The growth with NCI-H522 lung was 31.3%; in the assay on A549/ATCC NSCLC, 0.0474% (active); with 786-0 renal, 1.3% (active); with COLO 205 colon it was -46.1% (active); in the assay on DU-145 prostate, 11.6%; in the assay on K-562 leukemia, 101%. Besides, the growth is -44.7% (active) in the assay with MALME-3M melanoma; 11.5% in the assay on MDA-MB-231 breast; -74.7% (active) in the assay with RXF 393 renal; 14.6% with SF-268 CNS; -5.7% (active) in the assay with SF-295 CNS; -7.07% (active) in the assay with SF-539 CNS. Also, the values for the growth in the assay with UACC-257 melanoma and in the assay on M14 melanoma were 24.4% and -33.2% (active), respectively.
As to `CCCCCCCC[N+](C)(CCCCCCCC)CCCCCCCC`, the growth in the assay with NCI-H23 lung is -97% (active); with NCI-H226 lung it was -86.2% (active); with NCI-H322M lung it was -100% (active); with HOP-62 NSCLC it was -92.2% (active); in the assay with NCI-H460 lung, -100% (active); in the assay with HOP-92 NSCLC, -70% (active). Besides, the growth in the assay on NCI-H522 lung is -99.9% (active); with A549/ATCC NSCLC, -100% (active); in the assay on 786-0 renal it was -95.7% (active); in the assay on COLO 205 colon, -60.7% (active); with DU-145 prostate, -100% (active); in the assay with K-562 leukemia it was 86.9%. In addition, the growth was -91.7% (active) in the assay on MALME-3M melanoma; -87% (active) in the assay with MDA-MB-231 breast; -100% (active) in the assay with RXF 393 renal; -100% (active) in the assay on SF-268 CNS; -94.8% (active) in the assay on SF-295 CNS; -100% (active) in the assay on SF-539 CNS. In addition, the figures for the growth in the assay on UACC-257 melanoma and in the assay with M14 melanoma were -95.2% (active) and -94.1% (active), respectively.
As for `C=CC[n+]1ccc(-c2cc[n+](CC=C)cc2)cc1`, the growth in the assay with NCI-H23 lung is 78.8%; in the assay with NCI-H226 lung, 99%; in the assay with NCI-H322M lung, 95.7%; in the assay with HOP-62 NSCLC it was 83.7%; in the assay with NCI-H460 lung, 91.9%; in the assay with HOP-92 NSCLC, 111%. The growth with NCI-H522 lung is 19.7%; in the assay with A549/ATCC NSCLC, 71.9%; in the assay with 786-0 renal, 109%; in the assay on COLO 205 colon, 9.91% (active); in the assay with DU-145 prostate, 107%; with K-562 leukemia it was 99.4%. Moreover, the growth is 34.1% in the assay with MALME-3M melanoma; 120% in the assay on MDA-MB-231 breast; 99.8% in the assay with RXF 393 renal; 102% in the assay with SF-268 CNS; 101% in the assay with SF-295 CNS; 101% with SF-539 CNS. Also, the growth is 96.9% with UACC-257 melanoma and 109% in the assay on M14 melanoma.
